# Source: PubChem BioAssay (National Center for Advancing Translational Sciences (NCATS))
# Shown is part of a subset that was picked to be rich in hits.
# Cycloheximide cs: counter-screen hit for Shiga toxin inhibitors, cycloheximide | cell reporter, cycloheximide protein synthesis inhibition counterscreen | max response, % | actives 12% (n = 300,000) | AID 2314; in the data active = max response mostly above about 13%, no sharp cut-off; inactive = mostly below about 14%; also: read at 38.3 µM for the half of the compounds with a filed dose; 0% is about no effect
# RE007 growth inh: less growth of the S. pombe RE007 Vpr strain | S. pombe RE007 Vpr strain, BacTiter-Glo ATP luminescence, 24 h | Potency, µM (titrated, usually from 92.2 µM), inactives show at the top dose activity change, negative = less growth, hits mostly inhibitors | actives 0.21% (n = 360,000) | AID 651644; active = well fitted falling curve with a large enough effect; inconclusive = small, poorly fitted or top-dose-only effect; inactive = no such curve, though single readings can be large or run the other way; also: potency is read from the fitted curve at half-maximal effect; % is scaled to controls: 0 for no effect and ±100 for the full control effect; nearly all actives have a fitted effect of over 50% in size
#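 Fission yeast strain RE007, carrying one chromosomally integrated HIV-1 vpr copy, was seeded at OD 0.01 in PMG+AL medium with 23 nL pinned compound. After 24 h at 30 °C and 99% humidity, viability was read by BacTiter-Glo luminescence.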
# Tb PYK inh: blocks Trypanosoma brucei pyruvate kinase | TbPYK enzyme, Kinase-Glo Plus ATP luminescence, 45 min | Potency, µM (titrated, usually from 76.8 µM), inactives show top-dose activity, negative = inhibition, hits mostly inhibitors | actives 0.12% (n = 410,000) | AID 624173; also: potency is read from the fitted curve at half-maximal effect; % is scaled to controls: 0 for no effect and ±100 for the full control effect; nearly all actives have a fitted effect of over 50% in size
#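 Glycolytic pyruvate kinase of T. brucei was incubated with substrate, test compound and 130 uM ADP for 45 minutes at room temperature. Luminescent Kinase-Glo Plus signal was measured after 10 minutes.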
# LmPK inh: inhibitors of Leishmania mexicana pyruvate kinase. purified LmPK, Kinase-Glo ATP luminescence, 1 h. Potency, µM (highest dose often 57.5 µM), for inactives: at the highest dose activity change, negative = inhibition, hits mostly inhibitors. actives 0.37% (n = 290,000). AID 1721; also: potency is read from the fitted curve at half-maximal effect; % is scaled to controls: 0 for no effect and ±100 for the full control effect
# Target sequence (Q27686 whole entry, looked up): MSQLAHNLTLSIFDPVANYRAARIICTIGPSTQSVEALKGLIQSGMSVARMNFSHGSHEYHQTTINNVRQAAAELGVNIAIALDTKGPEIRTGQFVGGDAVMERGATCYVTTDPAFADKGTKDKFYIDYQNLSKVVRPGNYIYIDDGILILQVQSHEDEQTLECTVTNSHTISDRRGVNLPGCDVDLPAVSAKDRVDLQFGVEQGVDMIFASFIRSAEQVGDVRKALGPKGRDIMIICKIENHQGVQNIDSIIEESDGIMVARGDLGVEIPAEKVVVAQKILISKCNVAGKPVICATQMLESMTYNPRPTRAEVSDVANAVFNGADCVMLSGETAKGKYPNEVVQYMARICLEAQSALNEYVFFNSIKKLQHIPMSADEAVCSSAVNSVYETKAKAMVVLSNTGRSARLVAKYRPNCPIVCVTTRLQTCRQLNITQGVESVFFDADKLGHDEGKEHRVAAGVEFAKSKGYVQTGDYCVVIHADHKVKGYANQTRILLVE
#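 ATP generated from ADP (0.1 mM) and PEP (0.5 mM) by 0.1 nM LmPK over 1 h at room temperature (pH 7.2 imidazole buffer) was detected by coupled luciferase luminescence. Values were normalized to uninhibited and no-enzyme wells.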
# Giardia FBPA inh: inhibitors of Giardia lamblia fructose-1,6-bisphosphate aldolase; purified Giardia FBPA; Potency, µM (highest dose often 59.6 µM), without a hit: top-dose activity, negative = inhibition, actives largely listed as inhibitors; actives 0.71% (n = 290,000); A8B2U2; also: potency is read from the fitted curve at half-maximal effect; % is scaled to controls: 0 for no effect and ±100 for the full control effect; nearly all actives have a fitted effect of over 55% in size
#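 40 nM FBPA preincubated 10 min at RT with compound (up to 57.5 uM final), then substrate plus GAPDH/TPI/NAD/arsenate coupling and diaphorase/resazurin added. Fluorescence read after 20 min at RT, 525/598 nm.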
# Shiga toxin inh: blocks Shiga toxin action in Vero cells | Vero cells, Shiga toxin protein synthesis inhibition reporter | AID 2315 | inhibition, % at 38.7 µM | actives 9.2% (n = 290,000); in the data active = inhibition mostly above about 28%, no sharp cut-off; inactive = mostly below about 43%; also: 0% is about no effect
# Starred values were filed as active, the others as inactive; ? = inconclusive; . = no result shown; [ ] = another dose, or the depositor's remark. Unless noted, calls follow the shape of the dose curve; as a rule, active = well fitted curve in the direction sought with a large enough effect; inconclusive = small, poorly fitted or top-dose-only effect, or another doubt; inactive = no such curve, though single readings can be large; an effect the other way counts as inactive or inconclusive.
SMILES,Cycloheximide cs,RE007 growth inh,Tb PYK inh,LmPK inh,Giardia FBPA inh,Shiga toxin inh
Cc1ccccc1-c1noc(-c2ccc(N3CCC(C)CC3)c([N+](=O)[O-])c2)n1,.,.,-4%,.,.,.
Cc1ccc(C(=O)O)cc1NC(=S)NC(=O)c1ccc(-c2ccccc2)cc1,31*,19%,-1%,5%,0%,57*
O=C(Nc1cccc(-c2nnco2)c1)c1cccs1,1,12%,3%,-1%,-8%,12
COc1ccc2nc(-c3ccccc3)[nH]c(=O)c2c1,.,-27%,-2%,.,.,.
CC(C)c1ccc(OCc2ccc(C(=O)O)o2)cc1,35*,7%,0%,21%,?,64*
Cc1noc(-c2ccc(CSCCC(=O)O)cc2)c1NC(=O)OC(C)c1ccccc1Cl (configuration not stated),-2,.,.,.,28%,19
CC(C)(C)N1CC(COc2ccccc2)OC1=O (configuration not stated),21*,-7%,-10%,7%,5%,23
CCN(CC)CCNC(=O)CCCCn1c(=S)[nH]c2c([nH]c3ccc(OC)cc32)c1=O,-3,8%,?,2.8µM*,-9%,18
Oc1ccccc1CNc1cnc2ccccc2c1,31*,-4%,-15%,3%,-2%,32*
CC(C)(C)C(=O)OCc1cn(-c2ccc(Cl)cc2)nn1,24*,-8%,-5%,-2%,-4%,40
CC(C)(C)NC(=O)c1ccc(NC(=O)CSc2ccccc2)cc1,15*,14%,0%,-2%,1%,28
COc1ccc(OCC(=O)Nc2cc(OC)cc(OC)c2)cc1,-2,-3%,1%,4%,0%,-11
CCS(=O)(=O)N1Cc2ccccc2CC1C(=O)Nc1nc2c(C)cccc2s1 (configuration not stated),27*,7%,5%,1%,0%,60*
O=C(/C=C/c1ccccc1[N+](=O)[O-])c1ccccc1Br,14*,28µM*,5%,-2%,0%,47*
COc1ccc(-c2cc(C(C)=O)c(C)n2CCC(=O)Nc2ccc(C)c(Cl)c2)cc1,.,.,-6%[15.4 µM],.,.,.
O=C(Nc1ccc(F)cc1F)c1noc2c1CCc1ccccc1-2,.,.,-2%,.,.,.
COc1ccc(NC(=O)c2cc(-c3ccccc3Cl)no2)cc1,32*,-4%,-8%,1%,0%,69*
Cc1cnc(C(=O)NCCc2ccc(Cl)cc2)cn1,55*,-7%,4%,-7%,.,73*
CCOC(=O)CC1C(=O)NCCN1C(=S)NC(=O)c1ccccc1OC (configuration not stated),3,-7%,1%,-2%,.,-9
CN(C)c1ccc(N=Nc2ccccc2C(=O)OCC(=O)N(C)C2CCCCC2)cc1,27*,8%,-17%,-1%,-3%,29*
Cc1cc(C(=O)N2CCc3ccccc3C2)n[nH]1,24*,4%,-7%,2%,4%,53*
O=C(Cc1c[nH]c2ccccc12)Nc1nc2ccccc2[nH]1,26*,1%,-1%,2%,-8%,74*
Cc1nnc(N2C(=O)C(O)=C(C(=O)c3ccco3)C2c2ccc(C(C)(C)C)cc2)s1 (configuration not stated),12*,1%,4%,-1%,-3%,21
N/C(=N\OC(=O)Cc1ccccc1[N+](=O)[O-])c1cccnc1,11,21%,-10%,0%,2%,43
O=C1NC(=O)C2(CCCc3c([N+](=O)[O-])cccc32)N1 (configuration not stated),.,18%,-4%,.,.,.
SMILES,Cycloheximide cs,RE007 growth inh,Tb PYK inh,LmPK inh,Giardia FBPA inh,Shiga toxin inh
COc1ccc(-c2nsc(NC(=O)COc3ccc(C)c(C)c3)n2)cc1,.,.,1%,.,.,.
Cc1cn(CC(=O)NCC2CCCO2)c(=O)[nH]c1=O (configuration not stated),.,1%,-2%,.,.,.
Cn1cc(C(=O)NS(=O)(=O)Nc2ccc(Br)cc2)c2ccccc21,7,-4%,0%,-1%,.,-5
Cc1ccnc(NC(=O)c2ccccc2NC(=O)c2ccc(Cl)cc2Cl)c1,2,3%,2%,2%,-5%,4
CCCn1nnc(NC(=O)c2ccc(-c3cccc(Cl)c3)o2)n1,41*,4%,4%,-2%,0%,140*
CCCNC(=O)c1cc(C2CCCCN2S(=O)(=O)Cc2cccc(C(F)(F)F)c2)on1 (configuration not stated),.,-6%,4%,.,.,.
O=c1c2ccccc2nnn1CSc1nnc(Nc2ccccc2)s1,-1,12%,0%,-2%,1%,-7
O=C(CC(=O)Nc1ccccc1F)Nc1ccccc1F,7,-7%,-1%,2%,8%,7
Clc1ccc(-c2noc(CN3CCOCC3)n2)cc1,57*,-2%,-9%,3%,4%,68*
Cn1cnnc1SCCOc1ccc(Cl)cc1,15*,9%,6%,-1%,-3%,88
Cc1cnc(NC(=O)Cc2cccs2)s1,21*,-2%,2%,2%,24%,50
O=C(Nc1ccc(Cl)c(NC(=O)c2cccs2)c1)c1ccco1,7,-23%,-3%,1%,2%,-11
Cc1ccnc(NC(=O)c2cc3c(=O)oc4ccc(C)cc4c3s2)c1,10,3%,6%,1%,4%,12
Cc1ccc(C(=O)OCCn2cc(C#N)c(=O)[nH]c2=O)cc1,10,9%,-7%,6%,2%,-12
Cc1ccc(-c2noc(-c3ccccc3F)n2)cc1,27*,4%,-15%,?,-3%,108*
CC(=O)n1nc(-c2ccc(Cl)cc2)nc1NCc1ccco1,31*,5%,-3%,9%,-1%,50*
N/C(=N\OC(=O)c1ccc(F)cc1)c1nonc1N,48*,?,?,14µM*,2%,71*
COc1ccc(Br)cc1CNC(=O)CN1C(=O)CSc2ccc(S(=O)(=O)N3CCOCC3)cc21,.,.,-4%,.,.,.
Cc1nn(C)c(C)c1CNC(=O)Nc1ccc2c(c1)OCO2,37*,-4%,11%,0%,1%,65*
Cc1cc(N2CCCc3ccccc32)n2ncnc2n1,0,12%,-2%,-3%,0%,21
Cc1ccc(N)c(N)c1,51*,?,-2%,.,-16%,157*
Cc1cc(N2CCOCC2)ccc1/C=C1/SC(=O)NC1=O,31*,10%,?,16µM*,10%,82
CCOc1ccc(-n2c(=O)cc(N3CCN(c4ccccc4)CC3)[nH]c2=O)cc1,9,-17%,1%,3%,0%,-11
